Results taken from the supplement of paper PMC10849652.
The full data set covers some 7,900 targets. This sample favours those with a hit. About 0.6% of all pairs of compound and target were hits.

Legend:
Experiment in all cases: log2 fold change, soluble protein after heating vs DMSO (PISA); higher = thermal stabilisation; K562 cells, 10 uM, 30 min; active = over 0.2 and 3.5 SD of the protein, either way, in both replicates (recomputed)
saracatinib = compound: CN1CCN(CCOc2cc(OC3CCOCC3)c3c(Nc4c(Cl)ccc5c4OCO5)ncnc3c2)CC1 [saracatinib]
In short: (§1)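 Thermal stability values are relative to control samples and come from duplicates. They are expressed as log2 fold changes. For measurement, K562 cells (2×10^6 cells/mL) received 10 μM compound for 30 min, and aliquots were heated for 3 min over 48°C-58°C, pooled, and extracted at 4°C in PBS with 0.5% NP-40. Soluble protein, the supernatant after 21,000xg for 90 min, was quantified by TMTpro 16plex LC-MS/MS with equalised channel sums.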

sotrastaurin = compound: CN1CCN(c2nc(C3=C(c4c[nH]c5ccccc45)C(=O)NC3=O)c3ccccc3n2)CC1 [sotrastaurin]
In short: as §1

alvocidib = compound: CN1CC[C@H](c2c(O)cc(O)c3c(=O)cc(-c4ccccc4Cl)oc23)[C@H](O)C1 [alvocidib]
In short: as §1

Tubastatin A = compound: CN1CCc2c(c3ccccc3n2Cc2ccc(C(=O)NO)cc2)C1 [Tubastatin A]
In short: as §1

[1] = compound: CNC(=O)C1=CC=CC=C1NC2=NC(=NC=C2Cl)NC3=C(C=C(C=C3)N4CCOCC4)OC
In short: as §1

defactinib = compound: CNC(=O)c1ccc(Nc2ncc(C(F)(F)F)c(NCc3nccnc3N(C)S(C)(=O)=O)n2)cc1 [defactinib]
In short: as §1

rucaparib = compound: CNCc1ccc(-c2[nH]c3cc(F)cc4c3c2CCNC4=O)cc1 [rucaparib]
In short: as §1

[2] = compound: CNc1nc(-c2ccc3c(N)n[nH]c3c2)cc(N2C[C@@H](C(=O)NC3CCCCC3)CC[C@H]2C)n1
In short: as §1

encorafenib = compound: COC(=O)N[C@@H](C)CNc1nccc(-c2cn(C(C)C)nc2-c2cc(Cl)cc(NS(C)(=O)=O)c2F)n1 [encorafenib]
In short: as §1

[3] = compound: COC(=O)[C@H](CCSC)NC(=O)C1=C(C=C(C=C1)NC[C@H](CS)N)C2=CC=CC=C2
In short: as §1

Measured: log2 fold change

HNRNPK isoform 2 (UniProt P61978)
inactive: saracatinib -0.057 | sotrastaurin -0.037 | alvocidib -0.155 | Tubastatin A 0.064 | [1] -0.017 | rucaparib -0.053 | [2] 0.015 | encorafenib 0.028 | [3] 0.003
active: defactinib -0.228

GDE1 (UniProt Q9NZC3)
Sequence of UniProt Q9NZC3 (Q9NZC3 whole entry, looked up): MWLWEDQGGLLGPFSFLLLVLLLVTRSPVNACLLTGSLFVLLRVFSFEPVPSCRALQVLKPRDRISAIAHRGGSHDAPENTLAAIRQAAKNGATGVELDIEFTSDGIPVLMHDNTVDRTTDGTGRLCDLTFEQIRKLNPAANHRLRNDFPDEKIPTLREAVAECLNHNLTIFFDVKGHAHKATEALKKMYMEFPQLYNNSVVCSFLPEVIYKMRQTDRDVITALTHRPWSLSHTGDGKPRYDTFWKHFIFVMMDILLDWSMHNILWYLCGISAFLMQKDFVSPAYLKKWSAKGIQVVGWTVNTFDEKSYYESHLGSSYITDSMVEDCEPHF
active: Tubastatin A -0.316
inactive: saracatinib 0.029 | sotrastaurin 0.051 | alvocidib -0.059 | [1] -0.003 | defactinib -0.017 | rucaparib 0.009 | [2] 0.01 | encorafenib -0.017 | [3] 0.024

GTF2A2 (UniProt P52657)
Sequence of UniProt P52657 (P52657 whole entry, looked up): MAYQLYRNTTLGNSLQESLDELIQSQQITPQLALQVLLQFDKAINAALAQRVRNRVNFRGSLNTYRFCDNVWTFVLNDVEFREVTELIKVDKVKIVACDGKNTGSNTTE
inactive: saracatinib 0.034 | sotrastaurin 0.018 | alvocidib -0.003 | Tubastatin A 0.026 | [1] -0.031 | defactinib -0.025 | rucaparib -0.061 | [2] -0.025 | encorafenib -0.022 | [3] 0.018

H2AFX (UniProt P16104)
inactive: saracatinib -0.123 | sotrastaurin 0.081 | alvocidib 0.249 | Tubastatin A 0.025 | [1] -0.003 | defactinib 0.53 | rucaparib 0.347 | [2] 0.089 | encorafenib -0.013 | [3] 0.233

GNL1 (UniProt P36915)
Sequence of UniProt P36915 (P36915 whole entry, looked up): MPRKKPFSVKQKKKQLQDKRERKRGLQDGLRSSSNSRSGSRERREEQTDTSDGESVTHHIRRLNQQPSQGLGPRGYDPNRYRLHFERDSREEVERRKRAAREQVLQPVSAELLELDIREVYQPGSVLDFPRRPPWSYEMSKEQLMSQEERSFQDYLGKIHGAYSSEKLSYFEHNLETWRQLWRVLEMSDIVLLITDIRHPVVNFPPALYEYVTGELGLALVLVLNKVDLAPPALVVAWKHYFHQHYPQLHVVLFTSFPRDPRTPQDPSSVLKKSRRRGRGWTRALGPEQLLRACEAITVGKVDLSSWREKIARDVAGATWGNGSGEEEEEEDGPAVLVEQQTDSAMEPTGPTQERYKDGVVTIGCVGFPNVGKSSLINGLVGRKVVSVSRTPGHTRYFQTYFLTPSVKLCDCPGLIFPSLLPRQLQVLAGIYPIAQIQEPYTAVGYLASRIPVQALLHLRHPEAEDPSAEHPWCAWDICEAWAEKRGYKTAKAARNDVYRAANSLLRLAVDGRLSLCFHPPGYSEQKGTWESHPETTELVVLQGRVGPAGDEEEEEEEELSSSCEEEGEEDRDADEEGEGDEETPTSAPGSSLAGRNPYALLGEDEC
inactive: saracatinib 0.013 | sotrastaurin 0.013 | alvocidib -0.038 | Tubastatin A 0.018 | [1] 0.009 | defactinib 0.023 | rucaparib -0.039 | [2] 0.016 | encorafenib 0.021 | [3] -0.011

FBXO3 (UniProt Q9UK99)
Sequence of UniProt Q9UK99 (Q9UK99 whole entry, looked up): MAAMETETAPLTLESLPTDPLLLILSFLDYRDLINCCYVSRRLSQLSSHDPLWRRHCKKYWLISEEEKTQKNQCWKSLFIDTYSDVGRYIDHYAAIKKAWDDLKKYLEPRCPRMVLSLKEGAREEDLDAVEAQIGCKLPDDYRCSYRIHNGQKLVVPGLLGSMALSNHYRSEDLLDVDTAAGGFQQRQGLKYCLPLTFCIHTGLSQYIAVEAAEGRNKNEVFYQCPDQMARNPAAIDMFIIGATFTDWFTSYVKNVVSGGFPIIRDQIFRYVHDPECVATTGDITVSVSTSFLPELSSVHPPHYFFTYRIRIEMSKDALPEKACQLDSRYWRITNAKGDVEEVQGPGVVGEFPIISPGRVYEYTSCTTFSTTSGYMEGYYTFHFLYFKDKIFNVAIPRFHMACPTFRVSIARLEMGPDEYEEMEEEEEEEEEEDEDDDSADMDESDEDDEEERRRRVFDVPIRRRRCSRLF
inactive: saracatinib 0.029 | sotrastaurin 0.049 | alvocidib -0.048 | Tubastatin A 0.157 | [1] -0.051 | defactinib 0.072 | rucaparib 0.016 | [2] -0.076 | encorafenib 0.018 | [3] -0.005
